Results filed as inconclusive are left out. Some compounds were tested as several samples or in several runs, with calls that do not always agree. Active and inactive are the calls of the source. The calls were made as follows: active = hit-call score of the fitted dose curve at least 0.9, where 1 is the maximum; inconclusive = response in the unintended direction; inactive = score below 0.9.
Columns and labels:
[1] = target: rat Somatostatin Receptor (SST), Sstr1 (gene 25033) (UniProt P28646); assay: NVS_GPCR_rSST: NovaScreen (NVS) G Protein-Coupled Receptor Assay for rat Somatostatin Receptor (SST) (AID 2283314)
In short: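 Rat forebrain membranes; radioligand displacement read by filter-based scintillation counting 1 h after dosing. Primary screen in duplicate at 25 uM. Actives (e.g., 30% inhibition) were rerun as concentration-response to 50 uM max and fitted against DMSO.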

[2] = target: rat Neonicotinoid receptor (NNR), Chrna7 (gene 25302) (UniProt Q05941); assay: NVS_LGIC_rNNR_BungSens: NovaScreen (NVS) Ligand-Gated Ion Channel Assay for rat Neonicotinoid receptor (NNR) (AID 2283315)
In short: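 Radioligand displacement binding on rat cortical membranes, 2.5 h incubation, filtration and scintillation counting. Loss of specific binding fitted relative to DMSO.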

[3] = target: Sodium channel protein type 1 subunit alpha (Rattus norvegicus) (UniProt P04774); assay: NVS_IC_rNaCh_site2: NovaScreen (NVS) Ion Channel Assay for rat Sodium Channel, Site 2 (NaCh) (AID 2283322);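 also: hit means loss of radioligand binding signal relative to DMSO so AC50 marks displacement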
In short: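 Membranes: rat forebrain. Format: competitive radioligand displacement, filter separation, scintillation readout, 1 h exposure. Primary screen in duplicate at 25 uM; actives retested in concentration series.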

[4] = target: rat Glutamate, AMPA Site (AMPA), Gria1 (gene 50592) (UniProt P19490); assay: NVS_LGIC_rAMPA: NovaScreen (NVS) Ligand-Gated Ion Channel Assay for rat Glutamate, AMPA Site (AMPA) (AID 2283324)
In short: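 Rat forebrain membranes; radioligand binding read 1 h after dosing by filtration and scintillation counting. Duplicate single-point screen at 25 uM, then concentration-response to 50 uM for threshold hits (e.g. 30% inhibition); loss of signal vs DMSO.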

[5] = target: human Serotonin, 5-Hydroxytryptamine Receptor 3 (5HT3), HTR3A (gene 3359) (UniProt P46098); assay: NVS_LGIC_h5HT3: NovaScreen (NVS) Ligand-Gated Ion Channel Assay for human Serotonin, 5-Hydroxytryptamine Receptor 3 (5HT3) (AID 2283325)
In short: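 Radioligand displacement binding to human 5-HT3 from HEK293 membranes, read by filter-based scintillation counting after 1 h. Screen at 25 uM in duplicate; chemicals passing threshold were retested in concentration-response up to 50 uM.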

[6] = target: human Androgen Receptor (AR), AR (gene 367) (UniProt P10275); assay: NVS_NR_hAR: NovaScreen (NVS) Nuclear Receptor Binding Assay for human Androgen Receptor (AR) (AID 2283332)
In short: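 Radioligand competitive binding, scintillation read-out, in cell-free extract from LnCAP, measured 20 h after dosing. Screened first in duplicate at 25 uM, then concentration series for actives; activity fitted against DMSO.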

[7] = target: Voltage-gated inwardly rectifying potassium channel KCNH2 (Homo sapiens) (UniProt Q12809); assay: NVS_IC_hKhERGCh: NovaScreen (NVS) Ion Channel Assay for human Potassium Channel ERG (KhERGCh) (AID 2283333)
In short: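 Cell-free radioligand competition binding on hERG protein extracted from CHO cells, read by filter-based scintillation counting 0.75 h after dosing. Primary screen at 25 uM in duplicate, actives followed in concentration series. Signal loss fitted versus DMSO.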

[8] = target: rat Peripheral-type Benzodiazepine Receptor (PBR), Tspo (gene 24230) (UniProt P16257); assay: NVS_MP_rPBR: NovaScreen (NVS) Membrane Protein Assay for rat Peripheral-type Benzodiazepine Receptor (PBR) (AID 2283335)
In short: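 Rat kidney membranes; radioligand binding with displacement, filter-based scintillation counting, 1 h incubation. Primary screen in duplicate at 25 uM, actives followed in concentration series; loss of binding vs DMSO.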

[9] = target: human Peripheral-type Benzodiazepine Receptor (PBR), TSPO (gene 706) (UniProt P30536); assay: NVS_MP_hPBR: NovaScreen (NVS) Membrane Protein Assay for human Peripheral-type Benzodiazepine Receptor (PBR) (AID 2283331);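 also: hits reduce radioligand binding relative to DMSO baseline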
In short: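 Scintillation counts of filter-bound radioligand served as read-out after 1 h chemical dosing of human colonic membrane preparations. Activity was scored as signal loss against DMSO; initial duplicates at 25 uM, confirmatory concentration series afterward.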

[10] = NVS_IC_rCaBTZCHL: NovaScreen (NVS) Ion Channel Assay for Calcium Channel, Type L, Benzothiazepine Site (CaBTZCHL) (AID 2283337)
In short: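 Radioligand displacement at the benzothiazepine site using rat cortical membranes; bound label measured by filtration and scintillation counting 1.5 h after dosing. Single-point 25 uM in duplicate, then concentration series; DMSO baseline.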

[11] = target: rat Vasopressin 1 Receptor (V1), Avpr1a (gene 25107) (UniProt P30560); assay: NVS_GPCR_rV1: NovaScreen (NVS) G Protein-Coupled Receptor Assay for rat Vasopressin 1 Receptor (V1) (AID 2283316)
In short: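 Radioligand binding on rat liver membranes, 1.5 h incubation, filter-based scintillation counting. Single 25 uM screen in duplicate; chemicals meeting threshold (e.g. 30% inhibition) run in concentration-response up to 50 uM.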

[12] = target: rat Glutamate, NMDA Agonist Site (GluNMDA), Grin1 (gene 24408) (UniProt P35439); assay: NVS_LGIC_rGluNMDA_Agonist: NovaScreen (NVS) Ligand-Gated Ion Channel Assay for rat Glutamate, NMDA Agonist Site (GluNMDA) (AID 2283327)
In short: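 Rat forebrain membranes, radioligand binding in the agonist-site protocol; 1 h after dosing; filter-based scintillation counting. Single-concentration duplicate screen at 25 uM, then concentration-response up to 50 uM for actives; gain-of-signal vs DMSO.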

[13] = target: bovine Gamma-Aminobutyric Acid Type A Receptor BDZ, alpha 5 site (GABARa5), GABRA5 (gene 523515) (UniProt Q08E50); assay: NVS_LGIC_bGABARa5: NovaScreen (NVS) Ligand-Gated Ion Channel Assay for bovine Gamma-Aminobutyric Acid Type A Receptor BDZ, alpha 5 site (GABARa5) (AID 2283323)
In short: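 Radioligand competitive displacement binding on bovine hippocampal membranes, read 1 hr after dosing by filter-based scintillation counting. Primary screen at 25 uM in duplicate; actives (e.g. ≥30% inhibition) then run in concentration-response up to 50 uM.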

[14] = system: NCBI gene 24521; assay: NVS_IC_rKATPCh: NovaScreen (NVS) Ion Channel Assay for rat Potassium Channel, ATP-Sensitive (KATPCh) (AID 2283319)
In short: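 Rat cortical membranes; radioligand binding at ATP-sensitive K channel site, filter-based scintillation counting 2 h after dosing. Single-point duplicate screen at 25 uM, hits rerun in concentration-response up to 50 uM; loss of signal versus DMSO.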

[15] = NVS_IC_rCaDHPRCh_L: NovaScreen (NVS) Ion Channel Assay for rat Calcium Channel, Type L, Dihydropyridine Site (CaDHPRCh_L) (AID 2283320)
In short: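 Radioligand binding to dihydropyridine site on rat cortical membranes, filter-based scintillation counting, 1 h after dosing. Screened in duplicate at 25 uM; actives rerun in concentration-response up to 50 uM. Loss of signal versus DMSO baseline.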

[16] = target: Small conductance calcium-activated potassium channel protein 1 (Rattus norvegicus) (UniProt P70606); assay: NVS_IC_rKCaCh: NovaScreen (NVS) Ion Channel Assay for rat Potassium Channel, Ca2+ Act., VI (KCaCh) (AID 2283336)
In short: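 Radioligand binding to rat forebrain membranes, cell-free, read 1 hour after dosing by filter-based scintillation counting. Compounds first run in duplicate at 25 uM, actives then in concentration series; loss of signal vs DMSO indicates displacement.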

Sequence of rat Somatostatin Receptor (SST), Sstr1 (gene 25033) (P28646 whole entry, looked up): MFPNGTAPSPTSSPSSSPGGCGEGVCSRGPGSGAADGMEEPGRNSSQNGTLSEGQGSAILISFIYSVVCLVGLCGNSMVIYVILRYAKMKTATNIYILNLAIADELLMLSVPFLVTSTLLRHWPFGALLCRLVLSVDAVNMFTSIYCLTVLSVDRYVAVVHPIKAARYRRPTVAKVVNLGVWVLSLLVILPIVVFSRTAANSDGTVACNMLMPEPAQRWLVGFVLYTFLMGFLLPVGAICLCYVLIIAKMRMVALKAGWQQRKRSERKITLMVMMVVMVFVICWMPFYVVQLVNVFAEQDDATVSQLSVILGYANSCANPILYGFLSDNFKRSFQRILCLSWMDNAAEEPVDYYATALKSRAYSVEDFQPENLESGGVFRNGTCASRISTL
Sequence of rat Vasopressin 1 Receptor (V1), Avpr1a (gene 25107) (P30560 whole entry, looked up): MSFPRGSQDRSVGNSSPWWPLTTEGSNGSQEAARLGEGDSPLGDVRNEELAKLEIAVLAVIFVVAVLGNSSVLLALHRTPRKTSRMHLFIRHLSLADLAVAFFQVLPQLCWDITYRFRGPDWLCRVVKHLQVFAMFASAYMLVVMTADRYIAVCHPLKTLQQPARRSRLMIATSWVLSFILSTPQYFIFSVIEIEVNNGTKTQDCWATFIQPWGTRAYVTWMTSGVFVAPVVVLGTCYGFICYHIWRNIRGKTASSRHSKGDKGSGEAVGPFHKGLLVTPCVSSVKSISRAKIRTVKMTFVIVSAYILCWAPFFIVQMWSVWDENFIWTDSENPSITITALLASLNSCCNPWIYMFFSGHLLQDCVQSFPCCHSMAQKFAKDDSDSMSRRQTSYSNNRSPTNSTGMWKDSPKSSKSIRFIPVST
Sequence of Voltage-gated inwardly rectifying potassium channel KCNH2 (Homo sapiens) (Q12809 whole entry, looked up): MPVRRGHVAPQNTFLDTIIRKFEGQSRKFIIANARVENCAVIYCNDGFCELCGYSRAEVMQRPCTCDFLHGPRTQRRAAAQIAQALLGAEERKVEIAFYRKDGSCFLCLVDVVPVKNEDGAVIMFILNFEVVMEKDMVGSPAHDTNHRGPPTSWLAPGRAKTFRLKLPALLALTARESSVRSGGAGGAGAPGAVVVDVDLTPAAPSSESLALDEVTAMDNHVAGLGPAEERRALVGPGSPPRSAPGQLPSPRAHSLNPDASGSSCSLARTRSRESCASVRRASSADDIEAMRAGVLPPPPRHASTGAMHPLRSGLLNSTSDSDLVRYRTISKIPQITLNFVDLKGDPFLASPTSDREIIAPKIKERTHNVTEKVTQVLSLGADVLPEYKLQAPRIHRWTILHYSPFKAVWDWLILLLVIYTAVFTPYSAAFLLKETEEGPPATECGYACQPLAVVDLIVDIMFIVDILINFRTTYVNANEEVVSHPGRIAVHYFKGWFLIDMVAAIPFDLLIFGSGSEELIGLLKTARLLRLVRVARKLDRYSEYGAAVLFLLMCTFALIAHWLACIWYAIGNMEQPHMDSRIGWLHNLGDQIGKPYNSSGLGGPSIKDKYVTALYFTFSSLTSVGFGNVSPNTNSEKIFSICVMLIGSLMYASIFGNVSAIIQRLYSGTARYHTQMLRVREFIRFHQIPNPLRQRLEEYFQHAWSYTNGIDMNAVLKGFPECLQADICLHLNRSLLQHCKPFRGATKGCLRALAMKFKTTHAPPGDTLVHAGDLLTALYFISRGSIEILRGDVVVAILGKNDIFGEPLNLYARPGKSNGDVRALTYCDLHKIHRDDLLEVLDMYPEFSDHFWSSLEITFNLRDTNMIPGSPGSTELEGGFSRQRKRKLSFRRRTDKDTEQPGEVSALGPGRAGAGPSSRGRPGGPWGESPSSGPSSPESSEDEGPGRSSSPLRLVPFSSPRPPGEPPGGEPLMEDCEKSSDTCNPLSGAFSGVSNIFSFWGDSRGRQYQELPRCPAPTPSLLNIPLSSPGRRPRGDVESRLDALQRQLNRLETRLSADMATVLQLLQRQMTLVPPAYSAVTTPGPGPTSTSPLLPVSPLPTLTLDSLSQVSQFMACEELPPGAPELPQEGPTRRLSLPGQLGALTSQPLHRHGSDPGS
Sequence of human Peripheral-type Benzodiazepine Receptor (PBR), TSPO (gene 706) (P30536 whole entry, looked up): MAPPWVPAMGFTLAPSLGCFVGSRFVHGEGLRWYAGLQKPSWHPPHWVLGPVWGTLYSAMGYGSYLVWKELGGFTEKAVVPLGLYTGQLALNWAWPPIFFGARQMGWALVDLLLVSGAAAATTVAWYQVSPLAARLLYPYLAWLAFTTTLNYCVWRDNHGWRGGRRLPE
Sequence of rat Neonicotinoid receptor (NNR), Chrna7 (gene 25302) (Q05941 whole entry, looked up): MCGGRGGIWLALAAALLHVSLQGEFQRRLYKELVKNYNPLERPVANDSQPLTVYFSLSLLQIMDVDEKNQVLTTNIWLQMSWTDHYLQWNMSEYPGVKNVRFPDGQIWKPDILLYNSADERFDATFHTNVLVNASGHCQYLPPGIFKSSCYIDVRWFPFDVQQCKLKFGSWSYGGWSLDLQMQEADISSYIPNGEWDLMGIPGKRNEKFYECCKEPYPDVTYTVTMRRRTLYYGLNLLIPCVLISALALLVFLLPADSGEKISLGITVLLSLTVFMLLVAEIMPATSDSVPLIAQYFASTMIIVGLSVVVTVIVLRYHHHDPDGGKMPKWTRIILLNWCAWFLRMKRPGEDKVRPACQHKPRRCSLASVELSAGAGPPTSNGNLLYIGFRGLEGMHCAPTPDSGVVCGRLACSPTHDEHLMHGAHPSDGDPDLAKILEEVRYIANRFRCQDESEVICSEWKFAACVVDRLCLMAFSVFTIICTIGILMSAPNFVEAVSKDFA
Sequence of rat Glutamate, AMPA Site (AMPA), Gria1 (gene 50592) (P19490 whole entry, looked up): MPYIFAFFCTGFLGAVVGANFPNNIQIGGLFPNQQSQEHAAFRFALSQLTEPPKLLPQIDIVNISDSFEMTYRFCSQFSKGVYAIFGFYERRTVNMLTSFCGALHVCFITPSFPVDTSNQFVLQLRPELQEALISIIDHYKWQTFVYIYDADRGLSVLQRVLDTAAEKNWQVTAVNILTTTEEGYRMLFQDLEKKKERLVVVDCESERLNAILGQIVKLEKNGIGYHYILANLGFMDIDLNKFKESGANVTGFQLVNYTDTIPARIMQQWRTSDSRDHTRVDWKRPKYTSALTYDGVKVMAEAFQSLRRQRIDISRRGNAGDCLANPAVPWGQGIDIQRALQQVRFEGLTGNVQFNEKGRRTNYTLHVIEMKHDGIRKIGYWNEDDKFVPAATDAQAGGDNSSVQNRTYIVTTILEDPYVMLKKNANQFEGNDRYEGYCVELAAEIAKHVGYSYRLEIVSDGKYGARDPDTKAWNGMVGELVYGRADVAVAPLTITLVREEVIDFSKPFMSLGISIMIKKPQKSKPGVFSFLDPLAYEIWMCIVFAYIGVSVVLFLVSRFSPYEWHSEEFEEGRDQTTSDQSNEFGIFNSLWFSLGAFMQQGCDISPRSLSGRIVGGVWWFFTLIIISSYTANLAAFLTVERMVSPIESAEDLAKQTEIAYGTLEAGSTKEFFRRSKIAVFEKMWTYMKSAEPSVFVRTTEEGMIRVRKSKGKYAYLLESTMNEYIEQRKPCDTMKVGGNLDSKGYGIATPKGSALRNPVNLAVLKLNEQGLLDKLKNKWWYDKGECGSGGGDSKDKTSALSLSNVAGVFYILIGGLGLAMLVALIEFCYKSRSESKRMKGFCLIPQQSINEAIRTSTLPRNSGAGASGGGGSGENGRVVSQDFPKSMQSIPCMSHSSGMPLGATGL
Sequence of rat Peripheral-type Benzodiazepine Receptor (PBR), Tspo (gene 24230) (P16257 whole entry, looked up): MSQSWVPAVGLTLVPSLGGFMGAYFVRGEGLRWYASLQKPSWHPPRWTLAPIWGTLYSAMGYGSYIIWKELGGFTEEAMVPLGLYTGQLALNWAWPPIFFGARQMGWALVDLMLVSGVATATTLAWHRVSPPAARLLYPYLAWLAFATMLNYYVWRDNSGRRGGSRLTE
Sequence of human Serotonin, 5-Hydroxytryptamine Receptor 3 (5HT3), HTR3A (gene 3359) (P46098 whole entry, looked up): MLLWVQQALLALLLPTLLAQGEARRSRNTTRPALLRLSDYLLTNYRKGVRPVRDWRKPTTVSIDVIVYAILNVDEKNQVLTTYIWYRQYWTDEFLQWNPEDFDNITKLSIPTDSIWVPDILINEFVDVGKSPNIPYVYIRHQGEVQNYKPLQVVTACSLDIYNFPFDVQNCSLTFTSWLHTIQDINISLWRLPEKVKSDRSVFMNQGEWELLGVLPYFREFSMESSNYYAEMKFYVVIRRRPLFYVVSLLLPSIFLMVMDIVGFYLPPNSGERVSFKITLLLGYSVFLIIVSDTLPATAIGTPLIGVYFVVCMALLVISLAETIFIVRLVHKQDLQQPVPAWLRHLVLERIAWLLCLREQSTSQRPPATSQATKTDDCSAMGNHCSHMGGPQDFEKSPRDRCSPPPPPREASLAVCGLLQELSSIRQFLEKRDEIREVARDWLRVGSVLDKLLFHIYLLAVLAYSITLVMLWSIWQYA
Sequence of Small conductance calcium-activated potassium channel protein 1 (Rattus norvegicus) (P70606 whole entry, looked up): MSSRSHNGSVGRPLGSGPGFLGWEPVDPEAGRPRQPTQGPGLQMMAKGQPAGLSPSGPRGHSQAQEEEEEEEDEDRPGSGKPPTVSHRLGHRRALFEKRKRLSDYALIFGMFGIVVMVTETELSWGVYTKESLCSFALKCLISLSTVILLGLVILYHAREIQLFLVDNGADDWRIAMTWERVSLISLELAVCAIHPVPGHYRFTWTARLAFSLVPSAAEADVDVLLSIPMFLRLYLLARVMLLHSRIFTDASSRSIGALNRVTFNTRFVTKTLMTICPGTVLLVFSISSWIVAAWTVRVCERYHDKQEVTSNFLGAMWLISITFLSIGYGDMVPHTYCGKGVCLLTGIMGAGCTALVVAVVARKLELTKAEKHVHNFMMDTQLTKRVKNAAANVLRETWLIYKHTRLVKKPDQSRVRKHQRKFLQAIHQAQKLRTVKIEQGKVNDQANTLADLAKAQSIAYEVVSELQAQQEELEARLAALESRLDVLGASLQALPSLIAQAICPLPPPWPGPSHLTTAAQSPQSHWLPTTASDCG

Cc1cc(SC2=C(O)C[C@@](CCc3ccc(N)cc3)(C(C)C)OC2=O)c(C(C)(C)C)cc1CO
AC50 [1]: 17.2 µM (active)
outcome [2]: inactive
outcome [3]: inactive
outcome [4]: inactive
outcome [5]: inactive
AC50 [6]: 9.33 µM (active)
outcome [7]: inactive
outcome [8]: inactive

CCN(CC)CCOc1ccc(C(=C(Cl)c2ccccc2)c2ccccc2)cc1
AC50 [2]: 21 µM (active)
AC50 [3]: 1.99 µM (active)
AC50 [9]: 0.672 µM (active)
outcome [9]: inactive
AC50 [10]: 1.02 µM (active)

CCc1cc(C2=C(C(=O)O)N(c3ccccc3C(F)(F)F)S(=O)(=O)c3ccccc32)cc2c1OCO2
AC50 [11]: 25 µM (active)

CN(C)CCCN1c2ccccc2Sc2ccc(Cl)cc21
AC50 [3]: 1.96 µM (active)
AC50 [5]: 25 µM (active)
AC50 [12]: 25 µM (active)
AC50 [7]: 10.4 µM (active)
AC50 [10]: 2.52 µM (active)

NC(=Nc1ccccc1)Nc1ccccc1
outcome [3]: inactive
outcome [12]: inactive
AC50 [10]: 40.6 µM (active)

CC(C)c1cccc(C(C)C)c1NC(=O)NS(=O)(=O)c1cc(C(C)(C)O)co1
outcome [11]: inactive
outcome [13]: inactive

CCCCC(CC)COP(=O)(OCC(CC)CCCC)OCC(CC)CCCC (stereo not given)
outcome [3]: inactive
outcome [4]: inactive

CCCCC(CC)COC(=O)CCCCCCCC(=O)OCC(CC)CCCC (stereo not given)
outcome [3]: inactive

CCOCCOCCO
outcome [14]: inactive

CN(C)C(=O)NC1(c2ccccc2)CCN(CCC[C@]2(c3ccc(Cl)c(Cl)c3)CCCN(C(=O)c3ccccc3)C2)CC1
AC50 [15]: 0.988 µM (active)
AC50 [3]: 0.327 µM (active)
AC50 [7]: 1.24 µM (active)
outcome [16]: inactive
AC50 [10]: 1.24 µM (active)

CCCC[C@H]1CN(CC2CCOCC2)C(=O)OC12CCN(C1(C)CCN(C(=O)c3c(C)ncnc3C)CC1)CC2
AC50 [2]: 4.46 µM (active)

CCCCCCC(C=O)=Cc1ccccc1
outcome [1]: inactive

CC(=O)O
outcome [11]: inactive

O=C(N[C@@H](c1ccccc1)[C@@H]1CCCCN1)c1cccc(C(F)(F)F)c1Cl
AC50 [1]: 6.67 µM (active)
AC50 [3]: 1.27 µM (active)
AC50 [9]: 17.9 µM (active)
AC50 [7]: 32.9 µM (active)
AC50 [8]: 25 µM (active)
AC50 [10]: 0.967 µM (active)

CN(C)C(=O)NC1(c2ccccc2)CCN(CC[C@@]2(c3ccc(F)c(F)c3)CN(C(=O)c3ccccc3)CCO2)CC1
AC50 [15]: 3.38 µM (active)
AC50 [3]: 6.43 µM (active)
AC50 [10]: 2.2 µM (active)
